PubChem BioAssay (Tox21)
Records with an inconclusive call do not appear. Active and inactive are the calls of the source. Unless noted, the call rests on the fitted dose curve; in most records, active means well fitted curve in the direction sought with a large enough effect in the repeat runs; inconclusive means weak or mixed curves; inactive means no such curve, though single readings can be large; an effect the other way counts as inactive or inconclusive. Non-standard residues stand in square brackets, D forms with d. Residues, ends and D or L forms follow the SMILES beside them. *: point of attachment. Sta = CC(C)C[C@H](N)[C@@H](O)CC(=O)O; Isovaleryl = CC(C)CC(=O)*

Tests used:
[1] = biological target: Aryl hydrocarbon receptor (Homo sapiens) (UniProt P35869); experiment: qHTS assay to identify small molecule that activate the aryl hydrocarbon receptor (AhR) signaling pathway (AID 743085);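 further: HG2L7.5c1 human HepG2 liver cells with stably integrated DRE-driven firefly reporter; series mostly up to about 70 µM; nearly all actives have a fitted effect of over 15% in size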
Chain of Aryl hydrocarbon receptor (Homo sapiens) (P35869 whole entry, looked up): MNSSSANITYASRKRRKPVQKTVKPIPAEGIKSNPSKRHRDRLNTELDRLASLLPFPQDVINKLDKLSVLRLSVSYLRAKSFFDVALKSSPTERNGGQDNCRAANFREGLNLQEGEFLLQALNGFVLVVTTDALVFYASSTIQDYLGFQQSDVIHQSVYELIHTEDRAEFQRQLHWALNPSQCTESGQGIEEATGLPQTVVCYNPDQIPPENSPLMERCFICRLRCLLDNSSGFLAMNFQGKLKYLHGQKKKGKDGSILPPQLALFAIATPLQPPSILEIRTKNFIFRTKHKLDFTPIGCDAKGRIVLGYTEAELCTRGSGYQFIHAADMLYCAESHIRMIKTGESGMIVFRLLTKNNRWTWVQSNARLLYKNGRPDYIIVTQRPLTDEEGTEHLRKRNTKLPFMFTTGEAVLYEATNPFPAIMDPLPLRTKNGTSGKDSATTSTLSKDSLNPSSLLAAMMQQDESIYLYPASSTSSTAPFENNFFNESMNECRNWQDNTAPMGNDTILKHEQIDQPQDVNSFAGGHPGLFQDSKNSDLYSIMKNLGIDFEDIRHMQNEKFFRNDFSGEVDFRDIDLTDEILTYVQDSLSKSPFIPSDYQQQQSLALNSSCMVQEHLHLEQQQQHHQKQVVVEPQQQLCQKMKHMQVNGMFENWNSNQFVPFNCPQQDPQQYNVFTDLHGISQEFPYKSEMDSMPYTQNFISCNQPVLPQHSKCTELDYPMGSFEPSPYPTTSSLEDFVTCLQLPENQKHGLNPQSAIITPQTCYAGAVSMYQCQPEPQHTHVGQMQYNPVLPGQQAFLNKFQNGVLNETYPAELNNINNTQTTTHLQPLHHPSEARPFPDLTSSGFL
How it was run: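 Compounds were tested in HepG2 hepatocellular carcinoma cells harbouring a stably integrated luciferase gene under control of 20 DREs. Increased reporter signal after 24 h treatment at 37C was taken as AhR activation.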

[2] = qHTS assay to identify small molecule that activate the aryl hydrocarbon receptor (AhR) signaling pathway - cell viability counter screen (AID 743086);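 further: HepG2 liver cells carrying the AhR DRE luciferase reporter; series mostly up to about 70 µM; nearly all actives have a fitted effect of over 45% in size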
How it was run: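 HepG2-AhR-luc (HG2L7.5c1) cells, 4000/well, treated 24 h at 37 C with compound; viability measured as CellTiter-Fluor fluorescence after 30 min in the same wells as the luciferase read.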

[3] = biological target: Peroxisome proliferator-activated receptor gamma (Homo sapiens) (UniProt P37231); experiment: qHTS assay to identify small molecule agonists of the peroxisome proliferator-activated receptor gamma (PPARg) signaling pathway (AID 743094; active means well fitted activation curve with a large enough effect in the signal ratio in the repeat runs, not every such curve was filed as active; the % refers to the signal ratio)
Chain of Peroxisome proliferator-activated receptor gamma (Homo sapiens) (P37231 whole entry, looked up): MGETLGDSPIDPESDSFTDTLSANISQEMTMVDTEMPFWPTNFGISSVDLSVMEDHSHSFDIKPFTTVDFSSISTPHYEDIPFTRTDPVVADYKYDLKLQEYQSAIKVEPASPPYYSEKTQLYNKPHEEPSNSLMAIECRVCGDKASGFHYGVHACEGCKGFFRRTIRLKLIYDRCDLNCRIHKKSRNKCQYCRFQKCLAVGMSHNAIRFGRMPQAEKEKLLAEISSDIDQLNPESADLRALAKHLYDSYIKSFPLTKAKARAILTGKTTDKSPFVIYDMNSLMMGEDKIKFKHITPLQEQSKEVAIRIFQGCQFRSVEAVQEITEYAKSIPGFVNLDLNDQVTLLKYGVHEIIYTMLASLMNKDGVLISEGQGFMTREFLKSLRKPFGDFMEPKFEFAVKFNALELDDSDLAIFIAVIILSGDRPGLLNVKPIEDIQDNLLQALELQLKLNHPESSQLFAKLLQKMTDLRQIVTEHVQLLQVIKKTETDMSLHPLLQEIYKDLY
How it was run: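 Agonist activity was taken from a beta-lactamase reporter (FRET substrate, 1 h at room temperature) in HEK293H cells carrying a PPARg UAS-bla construct. Compounds in DMSO were incubated 17 h at 37C after a 5 h cell pre-incubation.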

[4] = biological target: Peroxisome proliferator-activated receptor gamma (Homo sapiens) (UniProt P37231); experiment: qHTS assay to identify small molecule antagonists of the peroxisome proliferator-activated receptor gamma (PPARg) signaling pathway (AID 743191; calls by dose curve; further: series mostly up to about 63 µM; nearly all actives have a fitted effect of over 30% in size)
How it was run: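 GeneBLAzer PPARg UAS-bla HEK293H cells, 5 h post-plating, exposed to compounds 17 h at 37C. LiveBLAzer B/G FRET substrate added for 1 h at room temperature; beta-lactamase reporter read by fluorescence intensity.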

[5] = qHTS assay to identify small molecule antagonists of the peroxisome proliferator-activated receptor gamma (PPARg) signaling pathway - cell viability counter screen (AID 743194); further: nearly all actives have a fitted effect of over 55% in size
How it was run: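 Cytotoxicity counter screen in PPARg-bla HEK293H cells, same wells as reporter assay. Compounds plus 50 nM rosiglitazone (final) for 17 h at 37 C, then viability read by CellTiter-Glo luminescence.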

[6] = qHTS assay for small molecule agonists of the antioxidant response element (ARE) signaling pathway - cell viability counter screen (AID 743203; calls by dose curve; further: nearly all actives have a fitted effect of over 55% in size)
How it was run: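 Viability counter screen: CellTiter-Glo luminescence, read after 30 min at room temperature, in ARE-bla HepG2 wells. Compound exposure lasted 16 h at 37C/5% CO2, following a 5 h pre-incubation of the cells after plating.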

[7] = qHTS assay for small molecule activators of the heat shock response signaling pathway - cell viability counter screen (AID 743209); further: nearly all actives have a fitted effect of over 50% in size
How it was run: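 Cytotoxicity counter screen run in the same wells as the heat-shock bla reporter assay: HeLa HSE-bla cells, 5 h compound exposure at 37 C, viability read by CellTiter-Glo luminescence.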

[8] = qHTS assay for small molecule activators of the heat shock response signaling pathway (AID 743210; active means well fitted activation curve with a large enough effect in the signal ratio in the repeat runs, with a control signal flat, not every such curve was filed as active; the % refers to the signal ratio;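 further: HeLa cells with beta-lactamase reporter driven by heat shock elements; series mostly up to about 63 µM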)
How it was run: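 Beta-lactamase reporter read-out: FRET substrate fluorescence after 2.5 h at RT, following 5 h compound treatment at 37 C of HeLa cells carrying HSE-driven bla reporter; quantitative HTS format.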

[9] = qHTS assay to identify small molecule agonists of the peroxisome proliferator-activated receptor delta (PPARd) signaling pathway - cell viability counter screen (AID 743211); further: nearly all actives have a fitted effect of over 55% in size
How it was run: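 Counter screen for cytotoxicity run in parallel with the PPARd reporter screen. Beta-lactamase reporter HEK293H cells exposed to compounds 17 h; ATP-based CellTiter-Glo luminescence quantified viability.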

[10] = biological target: Peroxisome proliferator-activated receptor delta (Homo sapiens) (UniProt Q03181); experiment: qHTS assay to identify small molecule agonists of the peroxisome proliferator-activated receptor delta (PPARd) signaling pathway (AID 743212; calls by dose curve)
Chain of Peroxisome proliferator-activated receptor delta (Homo sapiens) (Q03181 whole entry, looked up): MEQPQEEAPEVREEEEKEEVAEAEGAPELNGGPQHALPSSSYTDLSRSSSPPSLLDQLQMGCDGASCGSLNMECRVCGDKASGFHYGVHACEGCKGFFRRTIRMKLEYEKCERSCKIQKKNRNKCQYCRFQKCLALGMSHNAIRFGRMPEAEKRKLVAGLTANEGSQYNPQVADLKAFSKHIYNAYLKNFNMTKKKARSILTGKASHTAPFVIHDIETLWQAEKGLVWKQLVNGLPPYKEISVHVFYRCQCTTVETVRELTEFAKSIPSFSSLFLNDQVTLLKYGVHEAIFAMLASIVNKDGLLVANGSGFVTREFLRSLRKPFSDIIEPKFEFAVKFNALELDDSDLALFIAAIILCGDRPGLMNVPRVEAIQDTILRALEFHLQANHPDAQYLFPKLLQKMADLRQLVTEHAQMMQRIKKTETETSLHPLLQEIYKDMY
How it was run: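 Read-out: beta-lactamase FRET fluorescence after 2 h room-temperature incubation with LiveBLAzer B/G substrate. Cells were HEK293H carrying a UAS-bla reporter for PPARd, treated at 37 C with DMSO-dissolved compounds.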

[11] = biological target: Peroxisome proliferator-activated receptor delta (Homo sapiens) (UniProt Q03181); experiment: qHTS assay to identify small molecule antagonists of the peroxisome proliferator-activated receptor delta (PPARd) signaling pathway (AID 743215; active means well fitted inhibition curve with a large enough effect in the signal ratio in the repeat runs, not every such curve was filed as active; the % refers to the signal ratio;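 further: cells stimulated with agonist L165041 at 300 nM final during compound exposure; series mostly up to about 62 µM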)
How it was run: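 Agonist L165041 (300 nM final) added with compound to PPARd-bla HEK293H UAS-bla reporter cells; 17 h incubation at 37 C. Read-out: LiveBLAzer FRET substrate, 2 h at room temperature, fluorescence intensity.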

[12] = biological target: Bile acid receptor (Homo sapiens) (UniProt Q96RI1); experiment: qHTS assay to identify small molecule antagonists of the farnesoid-X-receptor (FXR) signaling pathway (AID 743217; active means well fitted inhibition curve with a large enough effect in the signal ratio in the repeat runs, not every such curve was filed as active; the % refers to the signal ratio)
Chain of Bile acid receptor (Homo sapiens) (Q96RI1 whole entry, looked up): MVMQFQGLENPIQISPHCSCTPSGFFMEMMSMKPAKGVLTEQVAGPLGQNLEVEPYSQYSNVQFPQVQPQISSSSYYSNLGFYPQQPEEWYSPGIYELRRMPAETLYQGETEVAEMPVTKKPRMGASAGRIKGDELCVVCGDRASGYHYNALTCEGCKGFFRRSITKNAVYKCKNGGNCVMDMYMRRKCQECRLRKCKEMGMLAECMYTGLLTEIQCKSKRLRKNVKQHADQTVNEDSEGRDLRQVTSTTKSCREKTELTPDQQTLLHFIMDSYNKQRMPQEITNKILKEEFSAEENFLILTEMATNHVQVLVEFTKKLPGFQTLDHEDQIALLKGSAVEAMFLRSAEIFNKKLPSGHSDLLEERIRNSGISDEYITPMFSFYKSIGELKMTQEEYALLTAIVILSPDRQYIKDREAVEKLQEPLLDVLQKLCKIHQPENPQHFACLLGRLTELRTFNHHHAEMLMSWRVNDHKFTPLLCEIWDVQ
How it was run: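 Antagonist mode: chenodeoxycholic acid at 50 uM final stimulates a UAS-driven beta-lactamase reporter in HEK 293T FXR-bla cells during 16 h, 37C compound exposure. Read-out is FRET substrate fluorescence after 2 h at room temperature.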

[13] = qHTS assay to identify small molecule agonists of the farnesoid-X-receptor (FXR) signaling pathway - cell viability counter screen (AID 743218); further: nearly all actives have a fitted effect of over 45% in size
How it was run: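 Viability counter screen in the same wells: CellTiter-Glo luminescence, 30 min room-temperature incubation, measured after the beta-lactamase read. Cells were GeneBLAzer FXR-UAS-bla HEK 293T, compound-treated 16 h at 37C.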

[14] = biological target: Bile acid receptor (Homo sapiens) (UniProt Q96RI1); experiment: qHTS assay to identify small molecule agonists of the farnesoid-X-receptor (FXR) signaling pathway (AID 743220; active means well fitted activation curve with a large enough effect in the signal ratio in the repeat runs, not every such curve was filed as active; the % refers to the signal ratio)
How it was run: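 FXR-UAS-bla HEK 293T cells carrying a UAS-driven beta-lactamase reporter were plated for 5 h at 37C/5% CO2, then exposed to DMSO-dissolved Tox21 10K compounds for 16 h at 37C. A LiveBLAzer B/G FRET substrate was loaded for 2 h at room temperature before fluorescence reading.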

[15] = qHTS assay to identify small molecule antagonists of the farnesoid-X-receptor (FXR) signaling pathway - cell viability counter screen (AID 743221; active means well fitted cell-killing curve with a large enough effect in the repeat runs, not every such curve was filed as active; further: nearly all actives have a fitted effect of over 50% in size)
How it was run: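 Multiplexed counter screen: viability of FXR-bla HEK 293T cells under agonist stimulation by chenodeoxycholic acid (50 uM, final) and test compound for 16 h at 37 C, measured by CellTiter-Glo luminescence in the reporter wells.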

[16] = biological target: Vitamin D3 receptor (Homo sapiens) (UniProt P11473); experiment: qHTS assay to identify small molecule agonists of the vitamin D receptor (VDR) signaling pathway (AID 743222; calls by dose curve)
Chain of Vitamin D3 receptor (Homo sapiens) (P11473 whole entry, looked up): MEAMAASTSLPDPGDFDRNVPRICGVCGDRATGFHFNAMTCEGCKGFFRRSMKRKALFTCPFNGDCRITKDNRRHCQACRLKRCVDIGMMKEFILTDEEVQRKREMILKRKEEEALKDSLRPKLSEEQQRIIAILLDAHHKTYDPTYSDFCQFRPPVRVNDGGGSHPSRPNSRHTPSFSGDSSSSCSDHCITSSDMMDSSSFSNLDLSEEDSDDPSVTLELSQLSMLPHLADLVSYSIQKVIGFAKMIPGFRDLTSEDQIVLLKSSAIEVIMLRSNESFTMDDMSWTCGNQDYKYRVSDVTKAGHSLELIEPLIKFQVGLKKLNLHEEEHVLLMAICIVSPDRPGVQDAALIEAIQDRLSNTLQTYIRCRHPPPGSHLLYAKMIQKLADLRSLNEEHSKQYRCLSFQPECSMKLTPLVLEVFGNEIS
How it was run: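 Agonist mode, beta-lactamase reporter: fluorescence from LiveBLAzer B/G FRET substrate (2 h, room temperature) read after 16 h compound treatment at 37 C of VDR-bla cells, which were pre-incubated 4 h after seeding.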

[17] = biological target: Vitamin D3 receptor (Homo sapiens) (UniProt P11473); experiment: qHTS assay to identify small molecule antagonists of the vitamin D receptor (VDR) signaling pathway (AID 743223; active means well fitted inhibition curve with a large enough effect in the signal ratio in the repeat runs, not every such curve was filed as active; the % refers to the signal ratio)
How it was run: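 Cells carrying a VDR-driven beta-lactamase reporter (VDR-bla) were co-treated with compound and 3 nM final 1alpha,25-dihydroxyvitamin D3 for 16 h at 37C; reporter activity was measured as FRET substrate fluorescence after 2 h at room temperature.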

[18] = qHTS assay to identify small molecule agonists of the vitamin D receptor (VDR) signaling pathway - cell viability counter screen (AID 743224); further: series mostly up to about 63 µM; nearly all actives have a fitted effect of over 50% in size
How it was run: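 Counter screen run in the same wells as the VDR-bla reporter assay: CellTiter-Glo luminescence, 30 min at room temperature, after 16 h compound treatment at 37C of cells pre-plated for 4 h.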

[19] = qHTS assay for small molecule agonists of the antioxidant response element (ARE) signaling pathway (AID 743202; active means well fitted activation curve with a large enough effect in the signal ratio in the repeat runs, not every such curve was filed as active; the % refers to the signal ratio)
How it was run: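 HepG2 ARE-bla reporter line, 2,000 cells/well; 5 h preincubation 37 C/5% CO2; compound (DMSO) 16 h 37 C; B/G FRET substrate 2 h RT; fluorescence intensity.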

[20] = qHTS assay to identify small molecule antagonists of the peroxisome proliferator-activated receptor delta (PPARd) signaling pathway - cell viability counter screen (AID 743213); further: nearly all actives have a fitted effect of over 50% in size
How it was run: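 HEK293H cells with the PPARd UAS-bla reporter, co-treated 17 h at 37 C with compounds and L165041 (300 nM final), were lysed with CellTiter-Glo. Luminescence indicated viable cell content.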
On the % scale 0 is the no-effect control and ±100 the full control effect.

C=CC(=O)OCC[N+](C)(C)C
inactive: Potency [1] | outcome [2] | outcome [3] | outcome [4] | outcome [5] | outcome [6] | Potency [7] | outcome [8] | outcome [9] | outcome [10] | outcome [11] | outcome [12] | outcome [13] | outcome [14] | outcome [15] | outcome [16] | outcome [17] | outcome [18]

O=C(O)CCCCCCCCCC(=O)O
inactive: Potency [1] | outcome [2] | outcome [3] | outcome [4] | outcome [5] | Potency [19] | outcome [6] | outcome [8] | outcome [9] | outcome [10] | outcome [20] | outcome [11] | outcome [16] | outcome [17] | outcome [18]

CC(=O)SCC(CC(=O)c1ccc(C)cc1)C(=O)O (configuration not stated)
inactive: Potency [1] | outcome [2] | outcome [3] | outcome [4] | outcome [5] | outcome [6] | Potency [7] | outcome [8] | outcome [9] | outcome [10] | outcome [20] | outcome [11] | outcome [12] | outcome [14] | outcome [15] | outcome [16] | outcome [17] | outcome [18]

CC(C)(C)OC(=O)c1ccccc1C(=O)O
inactive: Potency [1] | outcome [2] | outcome [3] | outcome [4] | outcome [5] | Potency [19] | outcome [6] | Potency [7] | outcome [10] | outcome [20] | outcome [12] | outcome [13] | outcome [14] | outcome [15] | outcome [16] | outcome [17] | outcome [18]

CC(C)CC(=O)N[C@H](C(=O)N[C@H](C(=O)N[C@@H](CC(C)C)[C@@H](O)CC(=O)N[C@@H](C)C(=O)N[C@@H](CC(C)C)[C@@H](O)CC(=O)O)C(C)C)C(C)C (Isovaleryl-VV[Sta]A[Sta]-OH)
inactive: Potency [1] | outcome [2] | outcome [3] | outcome [4] | outcome [5] | Potency [19] | outcome [6] | Potency [7] | outcome [10] | outcome [11] | outcome [13] | outcome [15] | outcome [16] | outcome [17] | outcome [18]

N=C(N)N1CCc2ccccc2C1
inactive: Potency [1] | outcome [2] | outcome [3] | ratio activity, negative = inhibition [4] -11.9% [at 5.95 µM] | activity change, negative = cytotoxicity [5] 0.134% [at 5.95 µM] | viability change, negative = cytotoxic [6] -8.38% [at 8.36 µM] | activity change, negative = cytotoxicity [7] 14.1% [at 5.95 µM] | activation [8] -0.5% [at 5.95 µM] | activity change, negative = cytotoxicity [9] 3.73% [at 5.95 µM] | activation [10] 2.47% [at 5.95 µM] | viability change, negative = cytotoxic [20] -9.71% [at 6.26 µM] | ratio activity, negative = inhibition [11] -18.7% [at 6.26 µM] | viability change, negative = cytotoxic [13] 5.62% [at 5.95 µM] | activity change, negative = cytotoxicity [15] -6.73% [at 5.95 µM] | activation [16] 4.08% [at 6.01 µM] | activity change, negative = cytotoxicity [18] -1.18% [at 5.95 µM]

CN(C)CCc1c[nH]c2ccc(C[C@H]3COC(=O)N3)cc12
inactive: Potency [1] | outcome [2] | outcome [3] | outcome [4] | outcome [5] | outcome [6] | Potency [7] | outcome [8] | outcome [9] | outcome [20] | outcome [12] | outcome [13] | outcome [14] | outcome [15] | outcome [18]

Cc1ccccc1C#N
inactive: Potency [1] | outcome [2] | outcome [3] | outcome [4] | outcome [5] | outcome [6] | Potency [7] | outcome [8] | outcome [9] | outcome [10] | outcome [20] | outcome [12] | outcome [13] | outcome [14] | outcome [15] | outcome [16] | outcome [17] | outcome [18]
